Assay results as given in the supplement of paper PMC12024529.

test system: HEK293 WT BDD-FVIII-Gluc; experiment: secreted FVIII-Gluc luciferase Z-score vs DMSO control; higher = more FVIII-Gluc secretion; details: 5 µM
Protocol: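 Natural plant-compound library (480 compounds, ST catalogue IDs) screened on HEK293 cells stably expressing WT BDD-FVIII-Gaussia luciferase fusion at 5 µM. Secreted Gluc activity in the medium is given as a Z-score relative to DMSO controls.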

SMILES	secreted FVIII-Gluc luciferase Z-score
CN1C[C@H](CNC(=O)OCc2ccccc2)C[C@@H]2c3cccc4c3c(cn4C)C[C@H]21	-0.629
CN1CC(C(=O)NC2(C)OC3(O)C4CCCN4C(=O)C(Cc4ccccc4)N3C2=O)C=C2c3cccc4[nH]cc(c34)CC21 (centres undefined)	0.871
C=CCCN1C[C@@H]2C[C@@H](C1)c1cccc(=O)n1C2	-0.00507
O=c1ccc2cc(OC3OC(CO)C(O)C(O)C3O)c(O)cc2o1 (centres undefined)	0.455
CC(C)(C)[C@]1(O)C[C@@H]2OC(=O)C[C@@]23C(=O)O[C@@H]2OC(=O)[C@H](O)[C@]213	-0.32
CC(C)C1(NC(=O)[C@@H]2C=C3c4cccc5[nH]cc(c45)C[C@H]3N(C)C2)O[C@@]2(O)[C@@H]3CCCN3C(=O)[C@H](Cc3ccccc3)N2C1=O (some centres undefined)	1.35
O=CN1CCCCC1C1CC[C@H]2CCCCN2C1 (some centres undefined)	0.233
Oc1ccc(CC2NCCc3cc(O)c(O)cc32)cc1O (centres undefined)	0.392
CNC(=O)Oc1ccc2c(c1)C1(C)CCN(C)C1N2C (centres undefined)	0.602
CN[C@@H](Cc1c[nH]c2ccccc12)C(=O)O	0.0662
Cc1nccc2c1[nH]c1ccccc12	-0.617
C[C@]12CC[C@H](O)C[C@H]1CC[C@@H]1[C@@H]2C[C@@H](O)[C@]2(C)[C@@H](C3=CC(=O)OC3)CC[C@]12O	-7.45
NCCc1c[nH]c2ccc(O)cc12	0.752
C/C=C/c1ccc2c(c1)OCO2	0.131
COc1cc2c(cc1OC)C(C)NCC2 (centres undefined)	0.0745
OC1COC(NC2OCC(O)C(O)C2O)C(O)C1O (centres undefined)	0.00225
CC1=C2C3OC(=O)C(C)C3CC[C@@]2(C)C=CC1=O (some centres undefined)	0.0932

SMILES	secreted FVIII-Gluc luciferase Z-score
O=CN1C[C@@H]2C[C@H](C1)c1cccc(=O)n1C2	0.583
COc1ccc(Cc2nccc3cc(OC)c(OC)cc23)cc1OC	-0.721
C[C@@H](CO)NC(=O)[C@@H]1C=C2c3cccc4[nH]cc(c34)C[C@H]2N(C)C1	0.475
CCC1CN2CCc3cc(OC)c(OC)cc3[C@@H]2C[C@@H]1C[C@H]1NCCc2cc(OC)c(OC)cc21 (some centres undefined)	-3.94
CN1CCc2cc3c(cc2[C@H]1[C@@H]1OC(=O)c2c1ccc1c2OCO1)OCO3	0.754
NCC(O)c1cccc(O)c1 (centres undefined)	0.434
COC(C)C(O)(C(=O)OC1=CCN2CC[C@H](O)[C@@H]12)C(C)C (some centres undefined)	-0.914
Cc1ccc2[nH]c(CCN)cc2c1	1.37
COc1cc2c(cc1OC)-c1c(OC)c(OC)c(CO)c3c1C(C2)N(C)CC3 (centres undefined)	-0.0378
Cc1cc2c(C(C)C)c(O)c(O)c(C=O)c2c(O)c1-c1c(C)cc2c(C(C)C)c(O)c(O)c(C=O)c2c1O	1.13
CC(C)[C@H]1C(=O)N2CCC[C@H]2[C@]2(O)OC(NC(=O)[C@@H]3C=C4c5cccc6[nH]cc(c56)C[C@H]4N(C)C3)(C(C)C)C(=O)N12 (some centres undefined)	0.939
CN[C@H]1CCc2cc(OC)c(OC)c(OC)c2-c2ccc(OC)c(=O)cc21	-3.62
COc1cc2c(c(OC)c1OC)-c1ccc(OC)c(=O)cc1C(NC(C)=O)CC2 (centres undefined)	-6.65
CCN1CC2(COC(=O)c3ccccc3N3C(=O)CC(C)C3=O)CC[C@H](OC)[C@@]34C5C[C@@H]6[C@@H](OC)C[C@@](O)(C5[C@H]6OC)[C@](O)([C@@H](OC)C23)[C@@H]14.[O-][Cl+3]([O-])([O-])O (some centres undefined)	0.461
CCC1CN2CCC1CC2C(O)c1ccnc2ccc(OC)cc12 (centres undefined)	-0.168
OC[C@@H]1CCCN2CCCC[C@H]12	-0.141
C=C1C/C(=C/C)C(=O)O[C@@H]2CCN3CC=C(COC(=O)[C@]1(C)O)[C@H]23	0.649
